# According to PubChem BioAssay (NCI):
# Compounds without any hit were thinned out: in the full panel of roughly 83,000, 20% have a hit.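 Step 1: grow cells in 96-well plates. Step 2: add test compound at a single concentration. Step 3: incubate 48 h. Step 4: record percent growth.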 A number with no mark means an inactive call. Calls of active or inactive are those of the source. The calls were made as follows: active = growth percent below 10; inactive = the rest.
# Test system: HCT-15 colon
# Assay: NCI-60 one-dose screen, 48 h (100 = growth as untreated, 0 = no growth, -100 = all killed)
# Conditions: 10 µM unless noted
row,SMILES,growth
1,Cc1ccc2c(C(C[N+](=O)[O-])c3ccco3)c(-c3ccccc3)[nH]c2c1 (stereo not drawn),19.5%
2,NC(=O)c1cc(Br)ccc1NC(=O)/C=C/c1ccccc1,30.9%
3,O=C1c2cccc3cccc(c23)C(=O)N1CCCCN1CCN(CCCCOc2ccc(-c3nc4ccc(N5CCOCC5)cc4[nH]3)cc2)CC1,87.8%
4,Cc1cc(C)nc(SC2=C(Nc3cccc(Cl)c3)C(=O)N(Cc3ccccc3)C2=O)n1,59.9% [30 µM]
5,CN(C)C(=S)N=Nc1c(O)[nH]c2ccccc12,31.7%
6,O=C1/C(=C/c2ccc3c(c2)OCO3)SC(=S)N1CCc1ccc(O)cc1,93%
7,N#Cc1cnn(-c2nc3c(Cl)cccc3s2)c1N,91.8%
8,Nc1ccn(-c2ccc(Br)cc2)c(=O)n1,119%
9,Cc1ccc(C2=NN3C(C2)c2cc(Br)ccc2OC32CCN(Cc3ccccc3)CC2)o1 (stereo not drawn),85.1%
10,COc1ccc(C(=O)COc2ccc(/C=C3\COc4ccc(OC)cc4C3=O)cc2)cc1,77.5%
11,CCN(CC)c1ccc(-c2cc(-c3cc(OC)c(OC)c(OC)c3)nc(N3CCOCC3)c2C#N)cc1,10.7%
12,Cn1cc(-c2nonc2-c2cn(C)c3ccc(F)cc23)c2ccccc21,18.8%
13,COc1ccc(C(=O)COc2cccc(/C=C3\CSc4ccccc4C3=O)c2)cc1,-54.1% (active)
14,CCn1c(Cc2ccccc2Nc2c(Cl)cccc2Cl)nnc1SCC(=O)NN1C(=O)/C(=C/c2cc(OC)c(O)c(OC)c2)SC1=S,50.4%
15,O=C1c2ccccc2C(=O)c2c(N=Nc3[nH]c(=S)[nH]c3O)cccc21,23.2%
16,C#CCOc1ccc2ncnc(N3CCC(NC(=O)CCl)CC3)c2c1,67.7% [8.25 µM]
17,Cc1cc2c3ccccc3ccc2[n+]2ccccc12,105%
18,Cc1ccc(/C=C2\SC(=S)N(CC(=O)NCCCN3CCOCC3)C2=O)cc1,96.3%
19,CC(=O)O[C@H]1[C@@H]2OC(=O)C(CSc3ccccc3)[C@@H]2C[C@H]2O[C@]2(C)CC/C=C(\C)CCC[C@@H]1C (stereo partly drawn),12.8%

row,SMILES,growth
1,Cc1cc2nc(NC(=O)CN3CCN(CCN4C(=O)c5cccc6cccc(c56)C4=O)CC3)sc2cc1C,81.1%
2,CC(=O)Oc1ccc(Cl)cc1CN(C(C)=O)C1CCCCC1,101%
3,O=C(NCCN1CCOCC1)Nc1ccc(-c2cc3c(Nc4ccc(Oc5cccc(C(F)(F)F)c5)c(Cl)c4)ncnc3s2)cc1,-56.2% (active)
4,Cn1ccnc1C(=O)/C=C/c1ccccc1,20.4%
5,Brc1ccc(-c2csc(Nc3ccccn3)n2)cc1,138%
6,COc1ccc2c(c1)O/C(=C\c1cccc(OCC(=O)Nc3nc4c(s3)CCCC4)c1)C2=O,84.8%
7,C=CCSSC1N=CNc2nc[nH]c21 (stereo not drawn),52.7%
8,COc1ccc(S(=O)(=O)N2CCCCCC2)cc1NC(=O)c1[nH]c(C)c2c1CCCCC2=O,12.8%
9,Cc1ccc(C(SCC(N)C(=O)O)(c2ccccc2)c2ccc(C)cc2)cc1 (stereo not drawn),20.1%
10,O=C(O)c1ccc(NC(=O)c2ccc(-c3cccc([N+](=O)[O-])c3)o2)cc1,99.2%
11,CC1=CC(C)(C)Nc2ccc(Cc3ccc4c(c3)C(C)=CC(C)(C)N4)cc21,101%
12,COc1ccc(C2CC(c3ccc4ccccc4c3)=NN2/C=C2\SC(=S)N(NC(=O)Cc3ccccc3Nc3c(Cl)cccc3Cl)C2=O)cc1 (stereo not drawn),19.4%
13,Cn1c(NCCc2ccc(O)c(O)c2)nc2c1c(=O)n(Cc1ccc(Br)cc1)c(=O)n2C,42.7%
14,Cc1ccc2c(c1)C(=O)/C(=C/c1cccc(OCC(=O)c3ccc(Cl)cc3)c1)CS2,81.3%
15,COC(=O)c1ccc(NC(=O)c2ccc(-c3cccc([N+](=O)[O-])c3)o2)cc1,101%
16,COc1cc(C(=O)/C=C/c2cccnc2Nc2ccc(Cl)cc2)cc(OC)c1OC,-45.9% (active)
17,Cc1cc(C)nc(SC2=C(Nc3cc(Cl)ccc3O)C(=O)N(Cc3ccccc3)C2=O)n1,92.1% [30 µM]
18,CC(C)CSc1nc(N)nc2c1ncn2C1OC(CO)C(O)C1O (stereo not drawn),92.7%
19,O=C1NC(=Nc2ccc(O)cc2)S/C1=C\c1cccc(Cl)c1,30.1%
